# “And” between values parts separate entries of the source, which are not always exact repeats. Equal entries are not always repeated. Inconclusive results are not listed. The source made the active and inactive calls. Calls come from the whole dose curve; as a rule, active = well fitted curve in the direction sought with a large enough effect; inconclusive = small, poorly fitted or top-dose-only effect, or another doubt; inactive = no such curve, though single readings can be large; an effect the other way counts as inactive or inconclusive.
# Target: Furin (Homo sapiens) (UniProt P09958)
# Assay: Furin counterscreen qHTS for Zika virus inhibitors (AID 1347149); note: nearly all actives have a fitted effect of over 70% in size; note: potency is the fitted concentration of half-maximal effect
# Details: furin enzymatic counterscreen, fluorogenic substrate; series mostly up to 57.5 µM
# Outline: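 Fluorogenic cleavage of BOC-RVRR-AMC (2 microM final, Km ~15 µM) was monitored (ex 340, em 450 nm) at 37C after 15 min RT preincubation of 5 nM furin with compounds in HEPES pH 7.0 buffer with CaCl2 and Triton X-100. Percent inhibition was fitted to a 4-parameter Hill curve.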
# Chain of Furin (Homo sapiens) (P09958 whole entry, looked up): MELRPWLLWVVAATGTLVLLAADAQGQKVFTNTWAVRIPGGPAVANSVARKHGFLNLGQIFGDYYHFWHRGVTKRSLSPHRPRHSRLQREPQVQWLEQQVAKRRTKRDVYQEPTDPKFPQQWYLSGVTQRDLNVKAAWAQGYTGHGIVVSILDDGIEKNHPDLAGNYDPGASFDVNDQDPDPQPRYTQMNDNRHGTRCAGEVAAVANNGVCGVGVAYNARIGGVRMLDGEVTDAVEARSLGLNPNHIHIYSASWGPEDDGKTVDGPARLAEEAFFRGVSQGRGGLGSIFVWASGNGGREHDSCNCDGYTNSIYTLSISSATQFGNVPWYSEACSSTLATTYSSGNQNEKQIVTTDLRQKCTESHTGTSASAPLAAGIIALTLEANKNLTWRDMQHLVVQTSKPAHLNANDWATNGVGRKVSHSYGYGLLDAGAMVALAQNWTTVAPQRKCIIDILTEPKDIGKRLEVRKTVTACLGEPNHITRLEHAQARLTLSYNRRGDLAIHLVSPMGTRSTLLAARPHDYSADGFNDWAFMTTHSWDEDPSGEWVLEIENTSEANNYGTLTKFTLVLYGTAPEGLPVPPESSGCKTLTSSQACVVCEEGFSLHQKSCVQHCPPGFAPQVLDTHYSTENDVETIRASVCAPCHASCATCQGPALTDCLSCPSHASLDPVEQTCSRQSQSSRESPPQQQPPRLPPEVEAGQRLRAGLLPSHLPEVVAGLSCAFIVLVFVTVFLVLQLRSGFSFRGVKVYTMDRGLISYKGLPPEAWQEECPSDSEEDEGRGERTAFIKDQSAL
row,Structure (SMILES),Potency
1,CCCc1c(OCCCOc2ccc(OCC(=O)O)cc2)ccc(C(C)=O)c1O,inactive
2,CCCC[C@@]1(C2CCCC2)Cc2cc(OCC(=O)O)c(Cl)c(Cl)c2C1=O,inactive
3,C/C(=C\c1ccc(C(=O)O)cc1)c1ccc2c(c1)C(C)(C)CCC2(C)C,21.5 µM (active)
4,CNC(=O)c1cc2c(cn1)[nH]c1ccccc12,24.1 µM (active)
5,O=C(O)c1ccccc1Nc1cccc(OCc2ccc3ccccc3n2)c1,inactive

# Test system: Zika virus NS2B-NS3 protease (unlinked)
# Assay: Optimization of GU AMC qHTS for Zika virus inhibitors: Unlinked NS2B-NS3 protease assay (AID 1347151); note: nearly all actives have a fitted effect of over 80% in size; note: potency is the fitted concentration of half-maximal effect
# Details: recombinant ZIKV NS2B-NS3 protease, fluorogenic AMC substrate; series mostly up to 52.5 µM
# Outline: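 Percent inhibition is derived from the 15-min change in AMC fluorescence, normalized against no-inhibitor and no-enzyme controls, then fitted to a 4-parameter Hill curve. Aprotinin was the intraplate control.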
row,Structure (SMILES),Potency
1,NCCC1CCCC(CCN)N1 (stereo not drawn),inactive
2,COc1ccc(CCn2nnnc2C2(c3ccc(C)cc3)CC2)cc1,inactive
3,C=CC1(C)CC(=O)C2(O)C(C)(O1)C(OC(C)=O)C(O)C1C(C)(C)CCC(O)C12C (stereo not drawn),inactive
4,NCCCCN,inactive
5,C=CC[C@H](N)C(=O)O,inactive
6,Nc1ncnc2c1ncn2C1CCCC1,inactive
7,COc1ccc2c(c1)c(CC(=O)O)c(C)n2C(=O)c1ccccc1,inactive
8,C/C(=C\c1ccc(C(=O)O)cc1)c1ccc2c(c1)C(C)(C)CCC2(C)C,10.6 µM (active)
9,Nc1ncnc2c1nc(Br)n2C1OC2COP(=O)(O)O[C@@H]2C1O (stereo partly drawn),inactive
10,O=C(O)CCC/C=C\C[C@@H]1[C@@H](/C=C/[C@H](O)C2Cc3ccccc3C2)[C@@H](F)C[C@@H]1O,inactive
11,O=C(O)C1CN(CCCP(=O)(O)O)CCN1 (stereo not drawn),inactive
12,N=C(N)c1ccccc1,inactive
13,Cc1nc2n(c(=O)c1CCN1CCC(c3noc4cc(F)ccc34)CC1)CCCC2O (stereo not drawn),inactive
14,COc1ccc(C(=O)NCc2cccnc2)cc1C(=O)NCc1cccnc1,inactive
15,O=c1cc(-c2ccccc2F)[nH]c2cc3c(cc12)OCO3,26.7 µM (active)
16,CNC(=O)c1cc2c(cn1)[nH]c1ccccc12,26.7 µM (active)
17,N[C@@H](Cc1ccc(F)cc1)C(=O)O,inactive
18,O=C(c1ccc2c(c1)OCCO2)N1CCCCC1,inactive
19,NCC(O)(CS(=O)(=O)O)c1ccc(Cl)cc1 (stereo not drawn),inactive
20,CC(C)[C@@H]1CC[C@@H](C)C[C@@H]1P(=O)(c1ccccc1)c1ccccc1,inactive
21,O=C(O)C1CCNCC1,inactive
22,CC(N)=O,inactive
23,CC(=O)C(C)=O,inactive
24,O=C(O)/C=C/c1cnc[nH]1,inactive
25,Oc1ccc(Cn2cc[nH]c2=S)cc1,inactive
26,NC1CONC1=O (stereo not drawn),inactive
27,NC(=O)CNCCC(c1ccccc1)c1ccccc1,inactive
28,O=C(O)c1ccccc1Nc1cccc(OCc2ccc3ccccc3n2)c1,29.9 µM (active)

# Test system: Zika virus NS2B-NS3 protease
# Assay: Primary screen GU AMC qHTS for Zika virus inhibitors (AID 1347154); note: nearly all actives have a fitted effect of over 70% in size; note: potency is the fitted concentration of half-maximal effect
# Details: Zika NS2B-NS3 unlinked protease, AMC fluorogenic substrate; series mostly up to 54.1 µM
# Outline: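 Fluorogenic AMC-substrate cleavage by noncovalent NS2B-NS3 protease complex (25 nM, pH 8.0 Tris buffer with Tween 20) followed for 15 minutes at room temperature (~20% conversion). Percent inhibition from ex340/em450 signal change, fitted by 4-parameter Hill equation.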
row,Structure (SMILES),Potency
1,CCCCCCCCCCC(C)(C)C(=O)Nc1c(OC)cc(OC)cc1OC,inactive
2,C/C(=C\c1ccc(C(=O)O)cc1)c1ccc2c(c1)C(C)(C)CCC2(C)C,inactive
3,CNC(=O)c1cc2c(cn1)[nH]c1ccccc12,21.2 µM (active) and 18.9 µM (active)
4,NC1(C(=O)O)CCc2cc(C(=O)O)ccc21 (stereo not drawn),inactive
5,O=C(O)c1ccccc1Nc1cccc(OCc2ccc3ccccc3n2)c1,inactive

# Test system: not listed separately
# Assay: Confirmatory screen NINDS Rhodamine qHTS for Zika virus inhibitors (AID 1347161); note: potency is the fitted concentration of half-maximal effect; nearly all actives have a fitted effect of over 60% in size
# Details: purified enzyme assay, Rhodamine110 substrate fluorescence, 15 min; series mostly up to 114 µM
# Outline: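 Rhodamine110-peptide cleavage (1.5 µM substrate) by 25 nM linked NS2B-NS3 enzyme at pH 8.0 (Tris, Tween 20), after 15 min RT preincubation with compounds; 15-min fluorescence change normalized to controls and Hill-fitted.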
row,Structure (SMILES),Potency
1,CCCc1c(OCCCOc2ccc(OCC(=O)O)cc2)ccc(C(C)=O)c1O,3.5 µM (active)
2,CCCC[C@@]1(C2CCCC2)Cc2cc(OCC(=O)O)c(Cl)c(Cl)c2C1=O,7.82 µM (active)
3,C/C(=C\c1ccc(C(=O)O)cc1)c1ccc2c(c1)C(C)(C)CCC2(C)C,1.56 µM (active)
4,O=C(O)c1ccccc1Nc1cccc(OCc2ccc3ccccc3n2)c1,3.49 µM (active)

# Test system: Zika virus NS2B-NS3 protease (linked)
# Assay: 384 well plate NINDS AMC confirmatory qHTS for Zika virus inhibitors (AID 1347163); note: nearly all actives have a fitted effect of over 50% in size; note: potency is the fitted concentration of half-maximal effect
# Details: Recombinant NS2B-NS3 protease, Ac-VKTGKR-AMC fluorescence; series mostly up to 100 µM
# Outline: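 Linked NS2B-NS3 protease (final 5 nM, 30 nM or 60 nM) was preincubated with compounds (final up to 1 mM) for ~15 minutes. Ac-VKTGKR-AMC substrate (final 30 microM) then reacted for 25 minutes at room temperature in the dark. Fluorescence (ex 355/em 460 nm) was normalized to no-enzyme and no-inhibitor controls.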
row,Structure (SMILES),Potency
1,CCCc1c(OCCCOc2ccc(OCC(=O)O)cc2)ccc(C(C)=O)c1O,355 µM (active)
2,C/C(=C\c1ccc(C(=O)O)cc1)c1ccc2c(c1)C(C)(C)CCC2(C)C,inactive
3,O=C(O)c1ccccc1Nc1cccc(OCc2ccc3ccccc3n2)c1,158 µM (active)

# Test system: Zika virus NS2B-NS3 protease (linked construct)
# Assay: 384 well plate NINDS Rhodamine confirmatory qHTS for Zika virus inhibitors (AID 1347164); note: nearly all actives have a fitted effect of over 65% in size; note: potency is the fitted concentration of half-maximal effect
# Details: rhodamine-110 peptide substrate fluorescence; series mostly up to 100 µM
# Outline: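 Compounds are incubated about 15 minutes with linked protease (5, 30 or 60 nM final). Rhodamine 110-tagged Ac-LKRR substrate (10 microM final) is added and fluorescence measured after 25 minutes.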
row,Structure (SMILES),Potency
1,CCCc1c(OCCCOc2ccc(OCC(=O)O)cc2)ccc(C(C)=O)c1O,50.1 µM (active)
2,C/C(=C\c1ccc(C(=O)O)cc1)c1ccc2c(c1)C(C)(C)CCC2(C)C,inactive
3,O=C(O)c1ccccc1Nc1cccc(OCc2ccc3ccccc3n2)c1,63.1 µM (active)

# Target: Lysine-specific demethylase 5B (Homo sapiens) (UniProt Q9UGL1)
# Assay: Optimization screen for KDM5B Histone Demethylases FDH coupled qHTS against the LOPAC library (AID 1347166); note: 0% is about no effect
# Details: KDM5B demethylation, FDH-coupled NADH fluorescence (FDH is formaldehyde dehydrogenase); at 57.5 µM (top of the series)
# Outline: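 KDM5BDeltaAP (200nM final) preincubated 10 min with compound, then 12.5uM H3K4Me3, 25uM a-ketoglutarate, ascorbate, Fe(II), NAD+ and FDH added; 50mM HEPES pH 7.5, 0.01% Tween-20. NADH fluorescence (340/450 nm) change over 30 min, room temperature.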
# Chain of Lysine-specific demethylase 5B (Homo sapiens) (Q9UGL1 whole entry, looked up): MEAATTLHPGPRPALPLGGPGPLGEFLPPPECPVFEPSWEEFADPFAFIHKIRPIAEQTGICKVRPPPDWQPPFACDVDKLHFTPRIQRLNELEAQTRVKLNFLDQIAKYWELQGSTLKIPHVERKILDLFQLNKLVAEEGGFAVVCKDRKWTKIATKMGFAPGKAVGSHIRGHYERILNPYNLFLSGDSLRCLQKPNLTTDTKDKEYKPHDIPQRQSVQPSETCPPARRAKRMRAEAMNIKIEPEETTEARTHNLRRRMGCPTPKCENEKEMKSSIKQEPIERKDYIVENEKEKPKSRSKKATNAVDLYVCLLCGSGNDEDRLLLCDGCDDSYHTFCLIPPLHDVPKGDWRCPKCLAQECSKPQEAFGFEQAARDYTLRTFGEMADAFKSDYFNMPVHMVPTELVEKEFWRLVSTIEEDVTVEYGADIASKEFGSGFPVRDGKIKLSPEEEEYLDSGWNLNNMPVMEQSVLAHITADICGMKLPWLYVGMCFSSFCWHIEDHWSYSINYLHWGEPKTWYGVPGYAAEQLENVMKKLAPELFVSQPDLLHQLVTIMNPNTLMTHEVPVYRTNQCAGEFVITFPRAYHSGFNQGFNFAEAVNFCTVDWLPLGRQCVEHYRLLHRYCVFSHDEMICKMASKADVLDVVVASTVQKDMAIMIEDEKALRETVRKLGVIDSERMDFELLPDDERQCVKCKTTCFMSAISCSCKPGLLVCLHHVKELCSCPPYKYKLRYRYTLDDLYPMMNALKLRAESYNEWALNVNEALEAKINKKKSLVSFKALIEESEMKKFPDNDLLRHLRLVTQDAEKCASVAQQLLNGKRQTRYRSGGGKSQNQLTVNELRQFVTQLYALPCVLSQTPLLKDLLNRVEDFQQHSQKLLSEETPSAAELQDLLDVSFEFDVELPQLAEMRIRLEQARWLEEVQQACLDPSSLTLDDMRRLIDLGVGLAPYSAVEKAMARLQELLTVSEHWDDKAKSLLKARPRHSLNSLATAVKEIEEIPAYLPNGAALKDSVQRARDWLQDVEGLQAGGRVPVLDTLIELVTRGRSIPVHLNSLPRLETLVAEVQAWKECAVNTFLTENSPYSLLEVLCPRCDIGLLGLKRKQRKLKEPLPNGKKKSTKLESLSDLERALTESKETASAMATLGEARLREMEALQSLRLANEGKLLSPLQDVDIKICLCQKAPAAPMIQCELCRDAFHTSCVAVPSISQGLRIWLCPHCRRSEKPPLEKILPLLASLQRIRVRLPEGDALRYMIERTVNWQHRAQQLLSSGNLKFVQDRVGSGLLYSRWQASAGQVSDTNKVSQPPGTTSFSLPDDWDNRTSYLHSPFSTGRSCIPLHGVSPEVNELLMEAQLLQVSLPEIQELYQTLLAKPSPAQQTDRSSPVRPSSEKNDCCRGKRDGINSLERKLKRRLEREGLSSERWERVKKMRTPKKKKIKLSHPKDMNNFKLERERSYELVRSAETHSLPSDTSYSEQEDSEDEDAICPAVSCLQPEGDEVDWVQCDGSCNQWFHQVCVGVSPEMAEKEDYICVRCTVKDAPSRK
row,Structure (SMILES),"activity, negative = inhibition"
1,NCCC1CCCC(CCN)N1 (stereo not drawn),-5.63% (inactive)
2,COc1ccc(CCn2nnnc2C2(c3ccc(C)cc3)CC2)cc1,-4.62% (inactive)
3,O=c1[nH]c2cc(Cl)ccc2c(O)c1-c1ccc(Oc2ccccc2)cc1,-28.1% (inactive)
4,C=CC1(C)CC(=O)C2(O)C(C)(O1)C(OC(C)=O)C(O)C1C(C)(C)CCC(O)C12C (stereo not drawn),-2.72% (inactive)
5,NCCCCN,-1.54% (inactive)
6,CCCc1c(OCCCOc2ccc(OCC(=O)O)cc2)ccc(C(C)=O)c1O,-6.32% (inactive)
7,C=CC[C@H](N)C(=O)O,-4.4% (inactive)
8,Nc1ncnc2c1ncn2C1CCCC1,-3.1% (inactive)
9,Cc1nc(N=Nc2ccc(C(=O)O)cc2)c(COP(=O)(O)O)c(C=O)c1O,-12.4% (inactive)
10,COc1ccc2c(c1)c(CC(=O)O)c(C)n2C(=O)c1ccccc1,5.12% (inactive)
11,CCCOC(=O)c1c(-c2ccccc2)nc(CC)c(C(=O)SCC)c1CCC,-14.4% (inactive)
12,CCCCCCCCCCC(C)(C)C(=O)Nc1c(OC)cc(OC)cc1OC,-22.8% (inactive)
13,CCCC[C@@]1(C2CCCC2)Cc2cc(OCC(=O)O)c(Cl)c(Cl)c2C1=O,-4.31% (inactive)
14,Nc1ncnc2c1nc(Br)n2C1OC2COP(=O)(O)O[C@@H]2C1O (stereo partly drawn),-2.56% (inactive)
15,O=C(O)CCC/C=C\C[C@@H]1[C@@H](/C=C/[C@H](O)C2Cc3ccccc3C2)[C@@H](F)C[C@@H]1O,-5.83% (inactive)
16,O=C(O)C1CN(CCCP(=O)(O)O)CCN1 (stereo not drawn),0.457% (inactive)
17,N=C(N)c1ccccc1,-3.44% (inactive)
18,Brc1c(Br)c(Br)c2[nH]cnc2c1Br,0.346% (inactive)

row,Structure (SMILES),"activity, negative = inhibition"
1,Cc1nc2n(c(=O)c1CCN1CCC(c3noc4cc(F)ccc34)CC1)CCCC2O (stereo not drawn),-13.2% (inactive)
2,COc1ccc(C(=O)NCc2cccnc2)cc1C(=O)NCc1cccnc1,-3.95% (inactive)
3,O=c1cc(-c2ccccc2F)[nH]c2cc3c(cc12)OCO3,-604% (active)
4,N[C@@H](Cc1ccc(F)cc1)C(=O)O,-14.8% (inactive)
5,N=C(N)c1ccc(OCCCCCOc2ccc(C(=N)N)cc2)cc1 (tested in a mixture with another compound),-13.6% (inactive)
6,O=C(c1ccc2c(c1)OCCO2)N1CCCCC1,-3.79% (inactive)
7,NCC(O)(CS(=O)(=O)O)c1ccc(Cl)cc1 (stereo not drawn),-2.36% (inactive)
8,CC(C)[C@@H]1CC[C@@H](C)C[C@@H]1P(=O)(c1ccccc1)c1ccccc1,-4.33% (inactive)
9,Clc1nccc2c1ccc1ccccc12,2.06% (inactive)
10,O=C(O)C1CCNCC1,-5.33% (inactive)
11,CC(N)=O,-7.02% (inactive)
12,CC(=O)C(C)=O,-10.5% (inactive)
13,O=C(O)/C=C/c1cnc[nH]1,-28.2% (inactive)
14,Oc1ccc(Cn2cc[nH]c2=S)cc1,-15.9% (inactive)
15,NC1CONC1=O (stereo not drawn),-3.54% (inactive)
16,NC(=O)CNCCC(c1ccccc1)c1ccccc1,2.72% (inactive)
17,O=C(O)c1ccccc1Nc1cccc(OCc2ccc3ccccc3n2)c1,-2.34% (inactive)

# Source: PubChem BioAssay (NCATS)
